Compound activity as filed in PubChem BioAssay.
Rows were chosen to be rich in hits. Some 1.3% of all compounds tested hit in one or more screens of this group.
TRPV1 potentiator = potentiators of human vanilloid receptor 1 (TRPV1); Q8NER1; TRPV1-expressing cells, Fluo-8 calcium influx, capsaicin EC20 potentiation; potentiation, % at 8.33 µM; 0.02% of 320,000 active; AID 540277; in the data active = potentiation above about 80%; inconclusive = between about 30% and that limit
Target sequence (Q8NER1 whole entry, looked up): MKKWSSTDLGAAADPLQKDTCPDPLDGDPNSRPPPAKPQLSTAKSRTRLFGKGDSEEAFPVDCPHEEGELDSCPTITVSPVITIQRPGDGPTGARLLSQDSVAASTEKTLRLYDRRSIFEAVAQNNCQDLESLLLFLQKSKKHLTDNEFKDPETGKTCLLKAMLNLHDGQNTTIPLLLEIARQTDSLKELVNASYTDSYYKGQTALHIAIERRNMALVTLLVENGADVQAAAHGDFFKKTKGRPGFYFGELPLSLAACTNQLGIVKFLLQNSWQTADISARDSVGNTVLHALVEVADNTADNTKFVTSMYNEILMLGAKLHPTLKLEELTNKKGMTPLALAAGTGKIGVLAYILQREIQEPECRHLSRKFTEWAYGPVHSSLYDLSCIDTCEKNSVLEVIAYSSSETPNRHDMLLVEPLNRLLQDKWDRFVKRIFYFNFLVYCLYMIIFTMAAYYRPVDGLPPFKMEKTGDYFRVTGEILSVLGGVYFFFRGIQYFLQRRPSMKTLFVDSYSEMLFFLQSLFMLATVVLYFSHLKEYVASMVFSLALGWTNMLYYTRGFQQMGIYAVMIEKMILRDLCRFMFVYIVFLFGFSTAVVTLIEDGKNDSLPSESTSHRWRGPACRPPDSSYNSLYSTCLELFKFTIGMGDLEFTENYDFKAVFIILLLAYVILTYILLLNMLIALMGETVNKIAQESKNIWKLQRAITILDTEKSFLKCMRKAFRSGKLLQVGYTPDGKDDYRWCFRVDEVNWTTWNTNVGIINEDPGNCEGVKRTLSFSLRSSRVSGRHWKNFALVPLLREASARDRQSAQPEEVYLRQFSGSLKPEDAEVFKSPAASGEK
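TRPV1-expressing cells were cultured overnight at 35.5C and loaded with Fluo-8 calcium dye for 40 to 90 min at room temperature. After a 10 s baseline, compound was added and calcium influx was read kinetically for 3 min (ex 480/em 520 nm).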
TRPV1 agonist = activates the human vanilloid receptor TRPV1; Q8NER1; TRPV1-expressing cells, Fluo-8 calcium influx, agonist mode; activation, % at 8.33 µM; 0.19% of 320,000 active; AID 540275; in the data active = activation above about 80%; inconclusive = between about 30% and that limit
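Cells expressing TRPV1 were dye-loaded with Fluo-8 and read kinetically: 10 s baseline, 3 min after compound (agonist portion), then 2 min after EC20 capsaicin (allosteric enhancer portion). Calcium-bound dye fluorescence at 480/520 nm.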
KCNH2 3.1 block = KCNH2 3.1 (human) potassium channel inhibition; U2OS KCNH2 3.1, thallium flux FluxOr; hits give low values; activity change, % (tested at about 1.8 µM); 0.95% of 340,000 active;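 active = maximum activity change below -70%; inconclusive = maximum activity change from -70% to -50%; inactive = maximum activity change above -50%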;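 note: thallium influx rate constant from kinetic fluorescence after stimulation buffer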
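Channel expression came from 3.1 mutant virus (1.77 x 10^8 /mL) applied to suspended U2OS cells for 4 h. Flux was tracked with FluxOr dye plus Red40 quencher, and kinetic rate constants normalized to controls.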
KCNH2 WT inh = KCNH2 (human, wildtype) channel inhibition | activity change, % at 1.84 µM | U2OS, BacMam KCNH2, thallium flux FluxOr; hits give low values | Q12809 | 0.37% of 340,000 active | AID 720551;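 active = maximum activity change below -70%; inconclusive = maximum activity change between -70% and -50%; inactive = maximum activity change above -50%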
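U2OS cells transduced with wild-type KCNH2 virus are loaded with FluxOr dye for 45 min, and thallium flux is measured in kinetic reads before and after stimulation buffer. Rate constants are normalized to DMSO controls.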
MBNL1 CUG block = blocks human MBNL1 binding to CUG repeat RNA. 0.036% of 280,000 active. Potency, µM (series often up to 57.5 µM), hits mostly inhibitors. TR-FRET MBNL1-His/biotin-(CUG)12 binding, 665/545 ratio. AID 2675; active = well fitted inhibition curve with a large enough effect in the signal ratio, with a control signal flat, not every such curve was filed as active; inconclusive = small, poorly fitted or top-dose-only effect, or effect the other way, or a change in a side signal; inactive = no such curve, though single readings can be large or run the other way; the % refers to the signal ratio
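TR-FRET between His-tagged MBNL1 and biotin-(CUG)12 RNA, detected with Tb anti-His antibody (0.055 ng/ul) and streptavidin-XL665 (5 nM), 60 min at room temperature. Compounds titrated 92 nM to 58 uM; 665/545 nm ratio normalized to buffer and complex controls.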
Numbers stand for hits.

How did Cc1cccc(-n2c(SCC(=O)Nc3ccc4c(c3)OCO4)nnc2-c2ccoc2C)c1 do in these assays?
TRPV1 potentiator: inactive; TRPV1 agonist: inactive; KCNH2 3.1 block: -71; KCNH2 WT inh: -90; MBNL1 CUG block: inactive

How did CC(=O)OCCn1c2nc(=O)[nH]c(=O)c-2nc2cc(C)c(C)cc21 do in these assays?
TRPV1 potentiator: inactive; TRPV1 agonist: 122.0; KCNH2 3.1 block: inactive; KCNH2 WT inh: inactive; MBNL1 CUG block: inconclusive

How did Cc1ccc(C(=O)C(C)OC(=O)CNS(=O)(=O)c2ccc(C)cc2)cc1 (configuration not stated) do in these assays?
TRPV1 potentiator: inactive; TRPV1 agonist: inactive; KCNH2 3.1 block: inactive; KCNH2 WT inh: inactive

How did COc1ccc(CN2CCC(CO)(Cc3cccc(C(F)(F)F)c3)CC2)cc1Cn1cccn1 do in these assays?
TRPV1 potentiator: inactive; TRPV1 agonist: inactive; KCNH2 3.1 block: -84; KCNH2 WT inh: inactive; MBNL1 CUG block: inactive

Results for COc1cc(C[C@@H](C)[C@@H](C)Cc2ccc(O)c(OC)c2)ccc1O ?
KCNH2 3.1 block: inactive; KCNH2 WT inh: inactive

Results for CCc1cc(SC#N)cc(C)c1N ?
TRPV1 potentiator: inactive; TRPV1 agonist: inactive; KCNH2 3.1 block: -74; KCNH2 WT inh: inactive; MBNL1 CUG block: inactive

Results for CCCCNC(=O)COC(=O)c1ccccc1F ?
TRPV1 potentiator: inactive; TRPV1 agonist: inactive; KCNH2 3.1 block: inactive; KCNH2 WT inh: -131; MBNL1 CUG block: inactive

What do the screens show for `N=c1c(C(=O)NCc2ccc(F)cc2)cc2c(=O)n3ccccc3nc2n1CC1CCCO1` (configuration not stated)?
TRPV1 potentiator: inactive; TRPV1 agonist: inconclusive; KCNH2 3.1 block: -86.0; KCNH2 WT inh: -122.3; MBNL1 CUG block: inconclusive

What do the screens show for `Cc1c(NC2=NC(C)(C)Cc3ccccc32)c(=O)n(-c2ccccc2)n1C`?
TRPV1 potentiator: inactive; TRPV1 agonist: inactive; KCNH2 3.1 block: inactive; KCNH2 WT inh: inactive; MBNL1 CUG block: inactive

Results for CCC(CC)CN1CCC(CN2C(=S)NC[C@@H]2CC(C)C)CC1 ?
KCNH2 3.1 block: inactive; KCNH2 WT inh: inactive

How did O=C(N/N=C/c1sc(N2CCOCC2)nc1-c1ccccc1)c1ccccc1F do in these assays?
TRPV1 potentiator: inactive; TRPV1 agonist: inactive; KCNH2 3.1 block: inactive; KCNH2 WT inh: inactive

What do the screens show for `Cc1ccc(NC(=O)Nc2cccnc2)cc1Cl`?
TRPV1 potentiator: inactive; TRPV1 agonist: inconclusive; KCNH2 3.1 block: inactive; KCNH2 WT inh: inactive; MBNL1 CUG block: inactive

How did COc1ccccc1-n1cnnc1SCC(=O)Nc1ccccc1 do in these assays?
TRPV1 potentiator: inactive; TRPV1 agonist: inactive; KCNH2 3.1 block: -86; KCNH2 WT inh: inactive; MBNL1 CUG block: inactive

Results for Cc1nc(NCCc2ccccc2)c2oc3ccccc3c2n1 ?
TRPV1 potentiator: inactive; TRPV1 agonist: 81.6; KCNH2 3.1 block: inactive; KCNH2 WT inh: inactive; MBNL1 CUG block: inactive

Results for CN1C(=O)NC(c2cccc([N+](=O)[O-])c2)C2=C1CCCC2=O (configuration not stated) ?
TRPV1 potentiator: inactive; TRPV1 agonist: inactive; KCNH2 3.1 block: inactive; KCNH2 WT inh: inactive; MBNL1 CUG block: inactive

What do the screens show for `COc1ccccc1/C=C/C(=O)Nc1ccc(S(=O)(=O)Nc2cc(C)on2)cc1`?
TRPV1 potentiator: inactive; TRPV1 agonist: inactive; KCNH2 3.1 block: inactive; KCNH2 WT inh: inactive; MBNL1 CUG block: inconclusive

How did COc1ccc(NC(=O)c2ccc(C(=O)c3cc(OC)ccc3OC)cc2)cc1 do in these assays?
TRPV1 potentiator: inactive; TRPV1 agonist: inactive; KCNH2 3.1 block: inactive; KCNH2 WT inh: inactive; MBNL1 CUG block: inactive

Results for CCCCN(CCCC)CCCNC(=O)C12CN(Cc3ccccc3)CC1C(c1cccc([N+](=O)[O-])c1)=NO2 (configuration not stated) ?
TRPV1 potentiator: inactive; TRPV1 agonist: inactive; KCNH2 3.1 block: -86.7; KCNH2 WT inh: -75.6; MBNL1 CUG block: inconclusive

Results for COc1ccc(C(=O)Nc2ccc(NC(=O)c3cccs3)cc2)cc1Cl ?
TRPV1 potentiator: inactive; TRPV1 agonist: inactive; KCNH2 3.1 block: inactive; MBNL1 CUG block: inactive

Results for O=C(Nc1ccc(-c2nc3ccccc3[nH]2)cc1)c1cccc(N2C(=O)CCC2=O)c1 ?
TRPV1 potentiator: inactive; TRPV1 agonist: inactive; KCNH2 3.1 block: inactive; KCNH2 WT inh: inactive

Results for CCOC(=O)C=Nc1c(N)n(C)c(=O)n(C)c1=O ?
TRPV1 potentiator: inactive; TRPV1 agonist: inactive; KCNH2 3.1 block: -92.0; KCNH2 WT inh: inactive; MBNL1 CUG block: inactive

Results for N=c1c2c(n(Cc3ccc(Br)cc3)c3c1CCC3)CCCC2 ?
TRPV1 potentiator: inactive; TRPV1 agonist: inactive; KCNH2 3.1 block: -78; KCNH2 WT inh: inactive; MBNL1 CUG block: inactive

What do the screens show for `Cc1cc(C)n2nc(SCc3ccccc3F)nc2n1`?
TRPV1 potentiator: inactive; TRPV1 agonist: inactive; KCNH2 3.1 block: inactive; KCNH2 WT inh: inactive; MBNL1 CUG block: inactive

What do the screens show for `N=c1c(C(=O)NCC2CCCO2)cc2c(=O)n3ccccc3nc2n1Cc1ccccc1` (configuration not stated)?
TRPV1 potentiator: inactive; TRPV1 agonist: inconclusive; KCNH2 3.1 block: inactive; KCNH2 WT inh: inactive; MBNL1 CUG block: inconclusive

How did CC(C)(C)c1ccc(C(=O)O[C@H]2[C@H](Cc3ccccc3)NS(=O)(=O)[C@H]3C[C@@H]4C=C[C@]23O4)cc1 do in these assays?
TRPV1 potentiator: inactive; TRPV1 agonist: inactive; KCNH2 3.1 block: inactive; KCNH2 WT inh: inactive

Results for CCN(CC)S(=O)(=O)c1ccc(/C=C/C(=O)Nc2cccc(F)c2)cc1 ?
TRPV1 potentiator: inactive; TRPV1 agonist: 97; KCNH2 WT inh: inactive

Results for CC(C)C(NC(=O)c1ccccc1)C(=O)N1CCN(C/C=C/c2ccccc2)CC1 (configuration not stated) ?
TRPV1 potentiator: inactive; TRPV1 agonist: inactive; KCNH2 3.1 block: inactive; KCNH2 WT inh: inactive

How did CCCn1c(=S)[nH]c2sc3c(c2c1=O)CCCC3 do in these assays?
TRPV1 potentiator: inactive; TRPV1 agonist: inactive; KCNH2 3.1 block: inactive; KCNH2 WT inh: -85; MBNL1 CUG block: inactive

What do the screens show for `O=c1c2ccccc2[nH]c(=S)n1CCCN1CCN(c2ccccc2F)CC1`?
TRPV1 potentiator: inactive; TRPV1 agonist: inactive; KCNH2 3.1 block: inactive; KCNH2 WT inh: -70.2; MBNL1 CUG block: inactive

Results for Cc1ccccc1CN(C)C1CCN(C)CC1 ?
TRPV1 potentiator: inactive; TRPV1 agonist: inactive; KCNH2 3.1 block: inactive; KCNH2 WT inh: inactive; MBNL1 CUG block: inactive

How did CC(C(=O)Nc1ccccc1-c1ccccc1)N1CCN(Cc2ccccc2)CC1 (configuration not stated) do in these assays?
TRPV1 potentiator: inactive; TRPV1 agonist: inactive; KCNH2 3.1 block: -76.0; KCNH2 WT inh: inactive; MBNL1 CUG block: inactive
